# Test results reported in the supplement of paper PMC3334620.
# In all, about 33,000 sequences were measured (“E-score (-0.5 to 0.5)”: median about -0.054, highest 2% from about 0.39 on). The sample holds the highest values, similar sequences and a random draw of the others, so the mix is not that of the screen.
# Target: Ylr278c (UniProt Q05854)
# Assay: PBM E-score (8-mer binding enrichment) (E-score (-0.5 to 0.5)); higher = stronger / more preferred TF binding
# Details: protein concentration: 200 nM; construct: GST-DNA-binding domain
# Summary of the method: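 Yeast transcription factors carrying a GST tag, as full-length proteins or DNA-binding domains, were produced by PURExpress in vitro transcription/translation. About 100-200 nM protein was applied to universal all-10-mer Agilent arrays, double-stranded by primer extension on fresh or once-stripped slides. Bound protein was detected with fluorescent anti-GST, and scans were normalised with masliner. The Universal PBM Analysis Suite gave each ungapped eight-base word, pooled with its reverse complement, an E-score, a modified Wilcoxon-Mann-Whitney statistic.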
# Sequence of UniProt Q05854 (Q05854 whole entry): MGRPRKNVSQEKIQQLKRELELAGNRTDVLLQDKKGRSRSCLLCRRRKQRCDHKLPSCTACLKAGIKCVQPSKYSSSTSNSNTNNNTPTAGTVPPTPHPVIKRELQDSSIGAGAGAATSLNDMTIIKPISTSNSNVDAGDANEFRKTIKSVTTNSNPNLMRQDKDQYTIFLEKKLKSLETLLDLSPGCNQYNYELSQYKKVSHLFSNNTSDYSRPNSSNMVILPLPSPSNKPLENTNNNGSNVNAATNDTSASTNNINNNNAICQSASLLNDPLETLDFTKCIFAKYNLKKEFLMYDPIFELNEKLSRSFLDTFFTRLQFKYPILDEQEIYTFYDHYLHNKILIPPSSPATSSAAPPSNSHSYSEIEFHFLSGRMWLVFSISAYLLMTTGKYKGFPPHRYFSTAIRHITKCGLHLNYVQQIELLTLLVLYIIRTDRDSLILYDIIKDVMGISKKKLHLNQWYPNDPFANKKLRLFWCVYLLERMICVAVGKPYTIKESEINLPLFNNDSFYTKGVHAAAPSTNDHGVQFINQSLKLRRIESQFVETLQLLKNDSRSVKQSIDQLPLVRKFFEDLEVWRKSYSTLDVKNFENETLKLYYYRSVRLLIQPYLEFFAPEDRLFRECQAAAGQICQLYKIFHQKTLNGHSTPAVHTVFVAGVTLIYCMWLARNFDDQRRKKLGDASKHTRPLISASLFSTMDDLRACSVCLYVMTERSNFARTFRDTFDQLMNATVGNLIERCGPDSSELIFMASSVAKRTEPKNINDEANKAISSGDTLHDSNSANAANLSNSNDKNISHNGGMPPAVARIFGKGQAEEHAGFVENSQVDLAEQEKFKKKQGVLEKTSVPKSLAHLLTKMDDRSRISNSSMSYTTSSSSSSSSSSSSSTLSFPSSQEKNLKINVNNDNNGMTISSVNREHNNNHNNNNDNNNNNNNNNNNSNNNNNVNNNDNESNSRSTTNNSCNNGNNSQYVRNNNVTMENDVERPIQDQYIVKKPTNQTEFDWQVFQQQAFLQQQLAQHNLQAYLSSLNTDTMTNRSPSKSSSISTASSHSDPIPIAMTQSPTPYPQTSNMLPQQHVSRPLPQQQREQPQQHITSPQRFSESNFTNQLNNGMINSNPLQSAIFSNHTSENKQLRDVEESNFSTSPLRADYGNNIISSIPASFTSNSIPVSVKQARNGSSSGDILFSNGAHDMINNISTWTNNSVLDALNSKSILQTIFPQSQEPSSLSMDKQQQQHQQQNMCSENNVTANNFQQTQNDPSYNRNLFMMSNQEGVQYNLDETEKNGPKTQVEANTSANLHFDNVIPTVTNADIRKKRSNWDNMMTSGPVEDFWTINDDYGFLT
row,Sequence,PBM E-score
1,GCGACGGA,0.313
2,CTCTCGAA,-0.33
3,ACGTTCCG,0.289
4,AACTCGGT,0.00153
5,CCCTTTCG,0.116
6,ACCGGAAA,0.369
7,CCATAAGC,-0.105
8,AATCCACA,-0.0935
9,ATGTCCGG,0.468
10,GTAAAGAA,-0.0759
11,CGGACATC,0.421
12,GTCCGATA,0.414
13,CGGAATAA,0.433
14,CCAGGCAC,-0.0214
15,CTGCGGAA,0.214
16,GTCCCGGA,0.439
17,AACCTCCC,0.0351
18,ACCGATAA,0.269
19,GGCGACGA,-0.172
20,CGAGCTGC,-0.00491
21,ACCGATCG,0.26
22,CGGAAATC,0.41
23,ACGGCCCC,-0.034
24,CGAGAACG,0.232
25,TACGCGGA,0.309

row,Sequence,PBM E-score
1,TAAGTATA,-0.0135
2,GGGCCGGA,0.418
3,ATGCCGGA,0.456
4,ACCCGGTG,0.277
5,GTCTCGGA,0.385
6,ACTCCTCA,-0.21
7,ATCTAACG,0.0888
8,CACCGACC,0.192
9,AGGACCCG,0.158
10,GCTAAGAA,-0.0627
11,ATCCATCA,-0.135
12,AAATCTTA,-0.149
13,ATACCGGC,0.354
14,GCCCGGCA,0.255
15,ACCGGCCA,0.169
16,CTCCGTCC,0.449
17,CTCCGCGA,0.403
18,CAACTTCC,0.22
19,TCAAAGCA,-0.174
20,CCTCCCTC,0.0572
21,ACTCCGGA,0.494
22,CCTGTGGC,-0.166
23,CTGAAAAG,-0.131
24,GGTAGAAA,-0.0702
25,ACGGAGCA,0.344

row,Sequence,PBM E-score
1,ATCCGGAA,0.432
2,CTGAAATC,0.0679
3,AAGGTCCA,-0.124
4,CGCCGAAC,0.315
5,AGCGCTCC,0.0243
6,ATCAGGAA,-0.0943
7,GCTAAATA,-0.231
8,GTATCGGA,0.431
9,AAATTCCC,0.254
10,GCTCCGAC,0.374
11,ATCGGAAA,0.416
12,TTCCGAAA,0.43
13,AGGCCGGA,0.419
14,CGAATCCA,-0.0549
15,ATTGCATC,-0.105
16,CCCACCGC,0.225
17,AGCGGACC,0.252
18,CGGGCGTA,0.178
19,ACCCTAAA,0.099
20,ACCAGTGC,-0.264
21,CAAACTCC,0.434
22,TGGAGAAA,-0.0369
23,ATGGGAGA,-0.309
24,AATCCCGT,0.346
25,TTCCGGAA,0.467

row,Sequence,PBM E-score
1,ATGGCTGA,-0.344
2,AACTTGTC,0.0361
3,AACTCAGT,-0.15
4,AGAAGACC,0.0375
5,ACCGGAAT,0.389
6,ACCCCCGG,0.334
7,CGGAGCGC,0.391
8,CACCGTGC,-0.0579
9,ATGTCGGC,0.0736
10,ACTCCGCC,0.475
11,CAGGAACG,-0.153
12,AACGGAAT,0.379
13,AGGAATTC,-0.0584
14,CGCCGATC,0.377
15,GCCGGAAC,0.432
16,CCGGCCGC,0.327
17,GCTCGGAA,0.338
18,GACCCAGC,-0.272
19,ACTAGCCT,-0.0654
20,ATTTCCGC,0.397
21,AGGTTGGG,-0.122
22,ATCATGAT,-0.14
23,AAACTTGC,-0.0141
24,ACCGGACT,0.443
25,ACCCCGGA,0.445

row,Sequence,PBM E-score
1,CCTCCCGA,0.0701
2,CGGAATTC,0.464
3,ACCTAGAG,-0.141
4,AAGCTATG,-0.249
5,TATTCCCA,0.138
6,AACTGCGA,0.148
7,GCACCGGA,0.429
8,TAACCGGA,0.431
9,ATAACCTA,-0.148
10,CGTTCGTA,0.0114
11,CCGGCCGG,0.461
12,GATTCGAA,0.102
13,GAGGAGAC,-0.0694
14,CCGTCGTA,0.0447
15,GTAGGGCA,-0.038
16,AAGTCCGG,0.481
17,CTGAGTTC,0.0225
18,ATCCTCCC,0.0358
19,GTTCCGCA,0.289
20,AGGGAGAT,-0.207
21,GTCAACAA,-0.23
22,ATAAGTTA,-0.103
23,ATCAGAGC,-0.0306
24,ATTAGCTC,-0.0566
25,GGTTGGCA,-0.173

row,Sequence,PBM E-score
1,CCCATCTC,0.0175
2,CCCAACAA,-0.0374
3,GGTCCAAC,0.00905
4,CAGAATGG,-0.0518
5,ACTATTGC,0.0531
6,GCGCCGTA,0.231
7,GGCAGCGA,0.0771
8,GAGCAAAC,0.0239
9,CTCCTTTA,-0.132
10,GGCCGGGA,0.325
11,GCTGCACC,0.00051
12,ATGTCCTG,-0.0169
13,ATTCCGTG,0.361
14,GCACCGGC,0.264
15,CGCCGGTC,0.388
16,AATAATAT,0.23
17,AGTATCTG,-0.207
18,ACACCGAC,0.26
19,CTTCGGCC,0.154
20,AGTGGGAG,-0.221
21,GATTCCCA,0.0255
22,CCCGGGAC,0.394
23,ACAGGAGT,-0.0336
24,CTCGGATC,0.34
25,ACGGAGAT,0.465

row,Sequence,PBM E-score
1,CCAGCCTC,-0.302
2,ACACCTAG,-0.13
3,GGTCCGGA,0.446
4,ACTCCTAG,-0.114
5,AGGCTCCC,-0.0902
6,ATCGGATG,0.329
7,GCTTCGGA,0.367
8,AATGGGCC,0.0902
9,TCACGGAA,0.324
10,TAGCATAA,-0.111
11,CGGAAAAA,0.446
12,GGACTGAC,-0.0427
13,CCCAACCG,-0.0967
14,ATCCGATG,0.323
15,CGCGGATC,0.272
16,GTCCGTCA,0.289
17,AGGAGGTA,-0.0558
18,ACGACCCC,0.0131
19,CTCGGATA,0.215
20,CAGAGGAC,-0.187
21,AACCGCAG,-0.0582
22,AGGACCGC,0.227
23,ATCTTCGG,0.303
24,AATCCGTC,0.297
